From PubChem BioAssay (EPA / NIEHS)
Inconclusive results are not listed. Activity calls are given as the source filed them. Rule for the calls, unless noted: active = hit-call score of the fitted dose curve at least 0.9, where 1 is the maximum; inactive = score below 0.9.

Tests used:
[1] = target: Hepatocyte nuclear factor 3-beta (Homo sapiens) (UniProt Q9Y261); assay: ATG_FoxA2_CIS: Attagene CIS-FACTORIAL HepG2 Assay for human Forkhead box A2 (FOXA2) (AID 2282942); conditions: HepG2 cis-reporter transcription factor activity, 24 h; actives raise or lower the signal
Hepatocyte nuclear factor 3-beta (Homo sapiens), sequence (Q9Y261 whole entry, looked up): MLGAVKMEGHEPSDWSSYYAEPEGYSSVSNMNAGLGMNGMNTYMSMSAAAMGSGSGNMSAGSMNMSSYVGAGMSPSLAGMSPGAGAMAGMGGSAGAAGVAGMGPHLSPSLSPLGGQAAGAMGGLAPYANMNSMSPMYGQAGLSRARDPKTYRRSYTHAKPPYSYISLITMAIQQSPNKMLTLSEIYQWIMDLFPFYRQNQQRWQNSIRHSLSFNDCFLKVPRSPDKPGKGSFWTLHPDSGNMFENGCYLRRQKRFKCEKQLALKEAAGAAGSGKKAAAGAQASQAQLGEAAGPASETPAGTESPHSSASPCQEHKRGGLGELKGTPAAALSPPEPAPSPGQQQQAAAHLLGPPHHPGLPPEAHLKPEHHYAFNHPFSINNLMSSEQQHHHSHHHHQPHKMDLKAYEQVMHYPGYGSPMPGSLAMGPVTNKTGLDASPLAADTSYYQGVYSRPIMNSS
In short: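 Endogenous transcription factor activity was read in HepG2 cells carrying transiently transfected cis-promoter reporter units. After 24 h dosing, reporter mRNA was quantified by RT-PCR and capillary electrophoresis, and values fitted bidirectionally versus DMSO.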

[2] = ATG_RORE_CIS: Attagene CIS-FACTORIAL HepG2 Assay for human RAR-related Orphan Receptor Element (RORE) (AID 2282959); conditions: HepG2 Attagene cis-factorial RORE reporter, mRNA; actives raise or lower the signal
In short: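 Cells were HepG2 carrying transfected cis-regulated reporter constructs, dosed for 24 hours. Total RNA was reverse-transcribed and reporter cDNA amplified, fluorescently labeled and sized by capillary electrophoresis. Activity was fitted bidirectionally relative to DMSO.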

[3] = ATG_Sox_CIS: Attagene CIS-FACTORIAL HepG2 Assay for human SRY-box transcription factor (SOX) (AID 2282960); conditions: HepG2 Attagene cis-factorial SOX reporter, mRNA; actives raise or lower the signal
In short: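 Transient MRTU transfection of HepG2; 24 h compound incubation; TriZol RNA, oligo(dT) RT, PCR, 6-FAM primer extension, HpaI cut, CE. Bidirectional fit, DMSO = baseline.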

[4] = target: Transcription factor Sp1 (Homo sapiens) (UniProt P08047); assay: ATG_Sp1_CIS: Attagene CIS-FACTORIAL HepG2 Assay for human Specificity Protein 1 (Sp1) (AID 2282961); conditions: HepG2 Sp1 cis-reporter transcription, actives raise or lower the signal
Transcription factor Sp1 (Homo sapiens), sequence (P08047 whole entry, looked up): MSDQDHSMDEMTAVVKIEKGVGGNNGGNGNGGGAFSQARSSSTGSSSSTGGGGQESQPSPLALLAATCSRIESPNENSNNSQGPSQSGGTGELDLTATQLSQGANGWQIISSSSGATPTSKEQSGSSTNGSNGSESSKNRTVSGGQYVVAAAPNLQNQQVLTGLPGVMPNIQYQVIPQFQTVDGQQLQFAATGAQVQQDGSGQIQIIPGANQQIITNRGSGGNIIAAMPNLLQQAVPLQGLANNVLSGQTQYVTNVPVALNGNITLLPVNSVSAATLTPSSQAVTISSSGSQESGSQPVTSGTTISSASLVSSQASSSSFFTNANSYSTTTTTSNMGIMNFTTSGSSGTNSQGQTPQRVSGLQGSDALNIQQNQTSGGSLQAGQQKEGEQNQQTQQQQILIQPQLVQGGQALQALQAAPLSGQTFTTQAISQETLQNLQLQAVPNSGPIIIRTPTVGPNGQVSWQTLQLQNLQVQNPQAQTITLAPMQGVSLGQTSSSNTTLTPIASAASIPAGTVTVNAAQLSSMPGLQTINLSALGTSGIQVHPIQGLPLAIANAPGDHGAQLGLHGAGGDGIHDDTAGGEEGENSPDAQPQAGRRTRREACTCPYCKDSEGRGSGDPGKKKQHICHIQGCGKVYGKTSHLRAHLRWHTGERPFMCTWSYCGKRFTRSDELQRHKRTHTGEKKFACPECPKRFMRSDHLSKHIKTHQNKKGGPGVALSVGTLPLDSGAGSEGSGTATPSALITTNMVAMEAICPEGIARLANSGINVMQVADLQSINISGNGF
In short: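 Endogenous Sp1 activity was gauged in human liver HepG2 cells bearing transfected reporter units under a cis-regulating promoter. After 24 h dosing, reporter mRNA was quantified by RT-PCR with capillary electrophoresis, and activity fitted bidirectionally versus DMSO.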

[5] = ATG_SREBP_CIS: Attagene CIS-FACTORIAL HepG2 Assay for human Sterol Regulatory Element Binding (SREBP) (AID 2282962); conditions: HepG2 Attagene cis-factorial SREBP reporter, mRNA; actives raise or lower the signal
In short: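 HepG2 cells transiently transfected with multiplexed cis-promoter reporter units sensing endogenous transcription factors; reporter mRNA measured 24 h after dosing by RT-PCR, 6-FAM labeling, HpaI digestion and capillary electrophoresis. Bidirectional fit versus DMSO.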

[6] = target: Signal transducer and activator of transcription 3 (Homo sapiens) (UniProt P40763); assay: ATG_STAT3_CIS: Attagene CIS-FACTORIAL HepG2 Assay for human Signal Transducer and Activator of Transcription 3 (STAT3) (AID 2282963); conditions: HepG2, Attagene cis-factorial STAT3 reporter transcription; actives raise or lower the signal
Signal transducer and activator of transcription 3 (Homo sapiens), sequence (P40763 whole entry, looked up): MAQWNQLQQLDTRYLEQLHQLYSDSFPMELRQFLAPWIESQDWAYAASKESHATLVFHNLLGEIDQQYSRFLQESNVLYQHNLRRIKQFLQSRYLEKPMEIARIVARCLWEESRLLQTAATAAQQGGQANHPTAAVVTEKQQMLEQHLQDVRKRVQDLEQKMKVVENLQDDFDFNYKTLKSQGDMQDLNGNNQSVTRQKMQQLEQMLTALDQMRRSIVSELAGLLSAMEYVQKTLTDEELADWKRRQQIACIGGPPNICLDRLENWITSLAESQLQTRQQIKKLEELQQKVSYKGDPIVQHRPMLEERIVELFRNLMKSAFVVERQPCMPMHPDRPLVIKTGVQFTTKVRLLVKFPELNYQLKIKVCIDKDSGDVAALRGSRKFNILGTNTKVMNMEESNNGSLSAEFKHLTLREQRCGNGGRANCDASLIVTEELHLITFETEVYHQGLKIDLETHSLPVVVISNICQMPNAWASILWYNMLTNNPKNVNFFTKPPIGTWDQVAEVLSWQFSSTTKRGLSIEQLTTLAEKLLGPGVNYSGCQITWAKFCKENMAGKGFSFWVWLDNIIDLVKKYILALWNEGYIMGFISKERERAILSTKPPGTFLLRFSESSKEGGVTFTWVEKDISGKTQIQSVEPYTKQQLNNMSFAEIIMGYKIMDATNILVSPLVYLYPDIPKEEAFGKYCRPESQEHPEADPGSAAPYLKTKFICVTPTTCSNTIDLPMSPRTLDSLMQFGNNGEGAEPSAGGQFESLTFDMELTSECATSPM
In short: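 HepG2 cells transiently transfected with multiple cis-element-driven reporter units report endogenous transcription factor activity. After 24 h compound exposure, reporter mRNA is measured by RT-PCR, 6-FAM labelling, HpaI digestion and capillary electrophoresis. Fitted bidirectionally versus DMSO.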

[7] = ATG_TA_CIS: Attagene CIS-FACTORIAL HepG2 Assay for human TA Basal Promoter (AID 2282964); conditions: HepG2 Attagene CIS-factorial TA basal promoter reporter; actives raise or lower the signal
In short: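 Transient MRTU transfection of HepG2 preceded 24 h compound exposure. Reporter mRNA levels were then read by RT-PCR with capillary electrophoresis, and this background-control endpoint was fitted bidirectionally to DMSO.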

[8] = ATG_TCF_b_cat_CIS: Attagene CIS-FACTORIAL HepG2 Assay for human T-Cell-Factor with beta-catenin (TCF/b-cat) (AID 2282965); conditions: HepG2 TCF/beta-catenin cis-reporter transcription, actives raise or lower the signal
In short: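 HepG2 cells transiently transfected with cis-promoter-driven multiplexed reporter units; reporter mRNA measured 24 h after dosing by RT-PCR, FAM labelling, HpaI digestion and capillary electrophoresis. Bidirectional fitting relative to DMSO baseline.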

[9] = ATG_TAL_CIS: Attagene CIS-FACTORIAL HepG2 Assay for human TAL Basal Promoter (AID 2282966); conditions: HepG2 Attagene cis-factorial TAL promoter reporter; actives raise or lower the signal;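 note: background control endpoint measuring basal TAL promoter reporter mRNA not a specific factor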
In short: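 In this cell-based multiplex, HepG2 liver cells bearing cis-promoter reporter constructs are dosed for 24 hours. Total RNA is reverse-transcribed and amplified, labelled fragments are sized by capillary electrophoresis, and signal changes are fitted bidirectionally versus DMSO.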

[10] = ATG_VDRE_CIS: Attagene CIS-FACTORIAL HepG2 Assay for human Vitamin D Receptor Element (VDRE) (AID 2282968); conditions: HepG2 VDRE cis-reporter transcription, actives raise or lower the signal
In short: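 Transiently transfected HepG2 cells carrying cis-regulated reporter transcription units were exposed for 24 h. Reporter mRNA was measured by RT-PCR with fluorescent labelling and capillary electrophoresis, and fitted in both directions against DMSO.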

[11] = target: Transcriptional activator Myb (Homo sapiens) (UniProt P10242); assay: ATG_Myb_CIS: Attagene CIS-FACTORIAL HepG2 Assay for human Myeloblastosis (Myb) Proto-Oncogene Transcription Factor (AID 2282986); conditions: HepG2 Attagene CIS-FACTORIAL Myb reporter transcription; actives raise or lower the signal
Transcriptional activator Myb (Homo sapiens), sequence (P10242 whole entry, looked up): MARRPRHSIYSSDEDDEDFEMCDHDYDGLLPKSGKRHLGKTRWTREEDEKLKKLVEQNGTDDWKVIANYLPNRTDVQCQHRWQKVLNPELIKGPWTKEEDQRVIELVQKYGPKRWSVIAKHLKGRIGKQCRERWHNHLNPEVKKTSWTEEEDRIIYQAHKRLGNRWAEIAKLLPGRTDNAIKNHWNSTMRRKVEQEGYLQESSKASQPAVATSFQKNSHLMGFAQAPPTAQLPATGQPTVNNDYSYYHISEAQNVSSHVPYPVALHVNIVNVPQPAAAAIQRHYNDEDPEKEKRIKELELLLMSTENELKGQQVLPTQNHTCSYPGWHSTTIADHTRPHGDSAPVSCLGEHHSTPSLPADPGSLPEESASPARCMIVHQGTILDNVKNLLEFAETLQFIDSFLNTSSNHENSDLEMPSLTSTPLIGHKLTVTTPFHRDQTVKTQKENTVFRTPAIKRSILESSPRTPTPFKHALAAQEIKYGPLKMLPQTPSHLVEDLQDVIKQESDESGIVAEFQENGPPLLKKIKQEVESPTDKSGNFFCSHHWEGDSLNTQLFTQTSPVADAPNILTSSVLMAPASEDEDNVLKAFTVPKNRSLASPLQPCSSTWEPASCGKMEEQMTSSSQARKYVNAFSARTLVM
In short: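 Steps: transfect HepG2 with cis-regulated reporter units; dose with chemical for 24 h; isolate RNA, reverse-transcribe, PCR-amplify and FAM-label reporter sequences; digest with HpaI; resolve by capillary electrophoresis. Activity fitted in both directions relative to DMSO.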

[12] = target: Nuclear respiratory factor 1 (Homo sapiens) (UniProt Q16656); assay: ATG_NRF1_CIS: Attagene CIS-FACTORIAL HepG2 Assay for human Nuclear Respiratory Factor 1 (NRF1) Orphan Gene (AID 2282987); conditions: HepG2 NRF1 cis-element reporter, Attagene multiplex; actives raise or lower the signal
Nuclear respiratory factor 1 (Homo sapiens), sequence (Q16656 whole entry, looked up, the tested form may be a part): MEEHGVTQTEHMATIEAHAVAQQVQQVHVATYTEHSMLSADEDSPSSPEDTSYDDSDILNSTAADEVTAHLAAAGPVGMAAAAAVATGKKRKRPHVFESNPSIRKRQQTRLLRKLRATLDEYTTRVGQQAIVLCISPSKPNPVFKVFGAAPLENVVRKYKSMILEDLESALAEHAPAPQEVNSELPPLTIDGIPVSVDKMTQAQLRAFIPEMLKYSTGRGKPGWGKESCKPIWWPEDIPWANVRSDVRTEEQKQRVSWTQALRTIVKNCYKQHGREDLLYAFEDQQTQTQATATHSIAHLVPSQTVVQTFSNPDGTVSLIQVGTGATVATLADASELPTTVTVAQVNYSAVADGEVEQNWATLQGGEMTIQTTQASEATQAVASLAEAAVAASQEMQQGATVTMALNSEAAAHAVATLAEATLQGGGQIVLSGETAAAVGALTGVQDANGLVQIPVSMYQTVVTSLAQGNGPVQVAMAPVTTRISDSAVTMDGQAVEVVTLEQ
In short: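 Fluorescence intensity of labelled reporter cDNA fragments, resolved by capillary electrophoresis, served as readout for NRF1 cis-element activity. Transiently transfected HepG2 cells were dosed for 24 hours; activity in either direction was fitted against DMSO negative control.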

[13] = ATG_NFI_CIS: Attagene CIS-FACTORIAL HepG2 Assay for human Nuclear Factor I (NFI) (AID 2282989); conditions: HepG2 cis-regulatory reporter, NFI response element transcription; actives raise or lower the signal
In short: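 Reporter transcription driven by endogenous transcription factors in HepG2 cells; 24 h treatment. Quantitation by labelled RT-PCR fragments on capillary electrophoresis, gain- or loss-of-signal relative to DMSO.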

[14] = target: Myc proto-oncogene protein (Homo sapiens) (UniProt P01106); assay: ATG_Myc_CIS: Attagene CIS-FACTORIAL HepG2 Assay for human Myelocytomatosis (Myc) Proto-Oncogene Transcription Factor (AID 2282990); conditions: HepG2, Attagene cis-reporter transcription factor activity; actives raise or lower the signal
Myc proto-oncogene protein (Homo sapiens), sequence (P01106 whole entry, looked up): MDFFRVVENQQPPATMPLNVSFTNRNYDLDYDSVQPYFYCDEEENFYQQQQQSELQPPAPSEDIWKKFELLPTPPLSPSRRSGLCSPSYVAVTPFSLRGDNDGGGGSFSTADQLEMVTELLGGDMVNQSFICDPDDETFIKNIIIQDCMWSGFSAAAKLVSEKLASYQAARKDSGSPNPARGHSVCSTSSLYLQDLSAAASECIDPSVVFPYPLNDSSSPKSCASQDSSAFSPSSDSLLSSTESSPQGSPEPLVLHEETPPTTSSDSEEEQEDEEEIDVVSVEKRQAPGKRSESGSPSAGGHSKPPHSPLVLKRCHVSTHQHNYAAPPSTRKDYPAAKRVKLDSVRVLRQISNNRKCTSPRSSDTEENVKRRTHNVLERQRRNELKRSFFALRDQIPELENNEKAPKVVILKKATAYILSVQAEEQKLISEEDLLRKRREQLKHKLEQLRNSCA
In short: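 Transiently transfected HepG2 cells bearing cis-promoter reporter units for endogenous transcription factors; 24 h exposure. Reporter mRNA measured by RT-PCR, 6-FAM primer extension, HpaI cut and capillary electrophoresis; bidirectional fit relative to DMSO.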

[15] = ATG_NRF2_ARE_CIS: Attagene CIS-FACTORIAL HepG2 Assay for human Nuclear Factor Erythroid 2 Related Factor 2 (NFR2) response to Antioxidant Response Elements (ARE) (AID 2282992); conditions: HepG2 Attagene ARE/NRF2 reporter, transcription factor activity; actives raise or lower the signal
In short: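 HepG2 cells transiently transfected with multiplexed cis-element reporter constructs, 24 h after chemical dosing; reporter mRNA quantified by RT-PCR, fluorescent primer extension, HpaI digestion and capillary electrophoresis. Bidirectional fit relative to DMSO.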

[16] = ATG_Oct_MLP_CIS: Attagene CIS-FACTORIAL HepG2 Assay for human Octamer-Binding Transcription Factor (Oct) (AID 2282993); conditions: HepG2 Attagene cis-factorial Oct reporter, mRNA; actives raise or lower the signal
In short: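 Transfected HepG2 cells, 24 h treatment. Reporter mRNA quantified by RT-PCR–capillary electrophoresis; bidirectional fitting against DMSO.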

[17] = ATG_XTT_Cytotoxicity: Cytotoxicity Assessment in the Attagene TRANS-FACTORIAL HepG2 Assay (AID 2283584; active = hit-call score of the fitted dose curve at least 0.9, where 1 is the maximum)
In short: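 XTT readout of cell number in transfected HepG2 cells, 24 h post-dosing; DMSO serves as negative control and baseline, with activity taken as loss of viability signal.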

[18] = target: Heat shock factor protein 1 (Homo sapiens) (UniProt Q00613); assay: ATG_HSE_CIS: Attagene CIS-FACTORIAL HepG2 Assay for human Heat Shock Transcription Factor 1 (HSE) (AID 2282953); conditions: HepG2 HSE cis-reporter, Attagene RNA transcription; actives raise or lower the signal
Heat shock factor protein 1 (Homo sapiens), sequence (Q00613 whole entry, looked up): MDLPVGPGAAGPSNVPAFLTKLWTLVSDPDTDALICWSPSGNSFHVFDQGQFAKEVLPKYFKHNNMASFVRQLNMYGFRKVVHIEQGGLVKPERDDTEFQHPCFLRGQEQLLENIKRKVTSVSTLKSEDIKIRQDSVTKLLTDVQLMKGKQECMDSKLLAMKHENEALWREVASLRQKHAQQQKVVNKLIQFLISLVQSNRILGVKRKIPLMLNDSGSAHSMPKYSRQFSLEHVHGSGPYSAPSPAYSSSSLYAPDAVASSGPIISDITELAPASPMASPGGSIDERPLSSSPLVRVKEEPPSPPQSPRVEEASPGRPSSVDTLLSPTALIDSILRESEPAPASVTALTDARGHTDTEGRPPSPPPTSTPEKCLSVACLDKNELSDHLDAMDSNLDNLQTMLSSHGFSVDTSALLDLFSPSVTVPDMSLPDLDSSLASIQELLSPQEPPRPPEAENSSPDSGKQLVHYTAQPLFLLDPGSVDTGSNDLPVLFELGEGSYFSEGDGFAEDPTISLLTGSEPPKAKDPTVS
In short: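 Using HepG2 with transfected cis-driven reporter constructs, compound effects on endogenous factor activity are scored as reporter mRNA change at 24 h. Detection: RT-PCR, HpaI digestion, capillary electrophoresis; bidirectional fitting to DMSO.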

[19] = target: Cellular tumor antigen p53 (Homo sapiens) (UniProt P04637); assay: ATG_p53_CIS: Attagene CIS-FACTORIAL HepG2 Assay for human p53 Transcription Factor (AID 2282994); conditions: HepG2 p53 cis-element reporter, Attagene mRNA; actives raise or lower the signal
Cellular tumor antigen p53 (Homo sapiens), sequence (P04637 whole entry, looked up): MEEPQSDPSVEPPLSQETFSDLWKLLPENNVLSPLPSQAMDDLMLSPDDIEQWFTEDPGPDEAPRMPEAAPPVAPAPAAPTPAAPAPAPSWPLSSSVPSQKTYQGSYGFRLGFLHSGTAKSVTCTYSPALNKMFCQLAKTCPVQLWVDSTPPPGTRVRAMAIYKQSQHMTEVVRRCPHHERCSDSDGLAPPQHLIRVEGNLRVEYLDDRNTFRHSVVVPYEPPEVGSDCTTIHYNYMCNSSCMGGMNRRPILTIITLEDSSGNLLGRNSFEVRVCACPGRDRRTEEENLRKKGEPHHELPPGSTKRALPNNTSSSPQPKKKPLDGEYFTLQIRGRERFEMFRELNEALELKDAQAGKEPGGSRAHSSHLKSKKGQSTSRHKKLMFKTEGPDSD
In short: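 HepG2 cells transiently transfected with cis-regulated multiple reporter transcription units, dosed 24 h. Reporter mRNA measured by RT-PCR, 6-FAM primer extension, HpaI digestion and capillary electrophoresis; bidirectional fit relative to DMSO.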

[20] = target: Nuclear receptor subfamily 1 group I member 2 (Homo sapiens) (UniProt O75469); assay: ATG_PXR_TRANS: Attagene TRANS-FACTORIAL HepG2 Assay for human Pregnane X Receptor (PXR) (AID 2283008; active = hit-call score of the fitted dose curve at least 0.9, where 1 is the maximum)
Nuclear receptor subfamily 1 group I member 2 (Homo sapiens), sequence (O75469 whole entry, looked up, the tested form may be a part): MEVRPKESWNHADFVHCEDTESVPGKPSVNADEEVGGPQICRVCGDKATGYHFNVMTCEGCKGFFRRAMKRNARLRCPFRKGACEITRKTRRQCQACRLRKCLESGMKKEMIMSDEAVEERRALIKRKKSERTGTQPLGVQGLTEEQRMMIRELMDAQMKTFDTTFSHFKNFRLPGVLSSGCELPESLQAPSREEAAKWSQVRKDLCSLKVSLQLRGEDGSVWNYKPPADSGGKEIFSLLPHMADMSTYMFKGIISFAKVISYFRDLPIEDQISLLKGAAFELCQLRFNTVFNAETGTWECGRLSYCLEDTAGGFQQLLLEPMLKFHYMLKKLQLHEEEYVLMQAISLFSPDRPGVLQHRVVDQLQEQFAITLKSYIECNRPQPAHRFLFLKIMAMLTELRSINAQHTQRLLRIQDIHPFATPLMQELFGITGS
In short: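 HepG2 cells transiently transfected with GAL4-UAS reporter units and PXR-Gal4 chimera, exposed 24 h. Reporter mRNA quantified by RT-PCR, fluorescent labelling, HpaI digestion and capillary electrophoresis; gain of signal vs DMSO.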

Measured: outcome

C1=CCC=C1
not listed: [18] | [19] | [20]
inactive: all other assays above

COC(=O)c1ccccc1
inactive: all assays above

CCCC(=O)OC/C=C(\C)CCC=C(C)C
not listed: [19]
inactive: all other assays above
